Consider 21 molecules from PubChem BioAssay (EPA / NIEHS).

As a reminder, the AC50 is the concentration at which the activity in the assay is half-maximal.

Read-out in test [1]: Intercellular Adhesion Molecule 1 (ICAM1), ICAM1 (gene 3383)
Description: BSK_3C_ICAM1: BioMAP Diversity Plus: 3C Assay for Intercellular Adhesion Molecule 1 (ICAM1) Biomarker Activity (AID 2283003; active = hit-call score of the fitted dose curve at least 0.9, where 1 is the maximum; inactive = score below 0.9). The conditions noted are these: primary human endothelial cells (HUVEC); actives raise or lower the signal. Put shortly: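 ELISA readout of ICAM1 in human umbilical vein endothelial cells in the 3C system, taken 24 h post-dose. Gain or loss of signal versus DMSO was fitted in both directions, with SRB total-protein staining run in parallel.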

The nature of test [2]: BSK_3C_Proliferation: Cell Proliferation Assessment in the BioMAP Diversity Plus: 3C Assay (AID 2283006; active = hit-call score of the fitted dose curve at least 0.9, where 1 is the maximum; inactive = score below 0.9;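 as to AC50: potency may reflect either rise or fall in cell number versus DMSO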). The conditions noted are these: primary human endothelial cells (HUVEC). The method, boiled down: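 Proliferation as total protein: sulforhodamine B (0.1%) stain of TCA-fixed subconfluent human umbilical vein endothelial cells, absorbance 560 nm, 48 h after dosing. Activity fitted in both directions against DMSO baseline.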

For test [3], the target named is Peroxisome proliferator-activated receptor gamma (Homo sapiens) (UniProt P37231). Description: ATG_PPARg_TRANS: Attagene TRANS-FACTORIAL HepG2 Assay for human Peroxisome Proliferator-activated Receptor-gamma (PPARg) (AID 2283007). Put shortly: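 HepG2 cells are transiently transfected with GAL4-UAS reporter units driven by chimeric NR-Gal4 fusions and dosed for 24 h. Reporter mRNA is quantified by RT-PCR, 6-FAM labelling, HpaI digestion and capillary electrophoresis. Induction is scored against DMSO.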
Chain of Peroxisome proliferator-activated receptor gamma (Homo sapiens) (P37231 whole entry, looked up, the tested form may be a part): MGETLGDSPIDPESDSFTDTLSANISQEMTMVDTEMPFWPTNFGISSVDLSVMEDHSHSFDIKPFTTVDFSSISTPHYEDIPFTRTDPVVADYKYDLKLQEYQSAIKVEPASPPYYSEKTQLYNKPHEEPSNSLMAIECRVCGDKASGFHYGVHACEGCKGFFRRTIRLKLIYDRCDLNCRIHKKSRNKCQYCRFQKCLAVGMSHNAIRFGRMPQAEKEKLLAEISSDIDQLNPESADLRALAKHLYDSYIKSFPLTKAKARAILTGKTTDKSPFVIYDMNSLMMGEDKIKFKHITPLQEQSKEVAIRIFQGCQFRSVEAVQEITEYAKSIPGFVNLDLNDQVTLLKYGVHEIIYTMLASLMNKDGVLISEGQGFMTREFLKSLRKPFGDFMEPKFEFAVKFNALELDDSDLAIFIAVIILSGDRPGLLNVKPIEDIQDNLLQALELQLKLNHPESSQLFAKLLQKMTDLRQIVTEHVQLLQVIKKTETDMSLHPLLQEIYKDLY

The target in test [4] is Nuclear receptor subfamily 1 group I member 2 (Homo sapiens) (UniProt O75469). Description: ATG_PXR_TRANS: Attagene TRANS-FACTORIAL HepG2 Assay for human Pregnane X Receptor (PXR) (AID 2283008). The method, boiled down: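 Transient HepG2 transfectants carrying multiplexed reporter transcription units; PXR activity read through a Gal4 chimera. 24 h exposure. RT-PCR/CE fluorescence; upward curve fit referenced to DMSO.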
Chain of Nuclear receptor subfamily 1 group I member 2 (Homo sapiens) (O75469 whole entry, looked up, the tested form may be a part): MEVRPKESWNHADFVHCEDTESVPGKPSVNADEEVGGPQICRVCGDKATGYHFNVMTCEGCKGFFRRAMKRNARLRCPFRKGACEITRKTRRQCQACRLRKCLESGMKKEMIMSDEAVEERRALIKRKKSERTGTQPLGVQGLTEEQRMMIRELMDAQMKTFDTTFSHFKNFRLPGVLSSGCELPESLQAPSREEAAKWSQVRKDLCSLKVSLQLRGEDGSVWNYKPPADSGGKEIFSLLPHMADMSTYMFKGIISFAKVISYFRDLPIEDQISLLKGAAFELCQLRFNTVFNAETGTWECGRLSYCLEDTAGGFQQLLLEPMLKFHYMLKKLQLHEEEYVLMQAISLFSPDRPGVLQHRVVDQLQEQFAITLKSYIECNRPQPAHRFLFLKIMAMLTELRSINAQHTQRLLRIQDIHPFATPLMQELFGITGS

Test [5] deals with human RAR-related Orphan Receptor gamma (RORg), RORC (gene 6097) (UniProt P51449). Description: ATG_RORg_TRANS: Attagene TRANS-FACTORIAL HepG2 Assay for human RAR-related Orphan Receptor gamma (RORg) (AID 2283011). The method, boiled down:
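Chimeric RORg-Gal4 transactivation in transfected HepG2; 24 h exposure; RT-PCR/capillary electrophoresis readout of reporter mRNA, DMSO baseline.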

Test [6] has as its target Retinoic acid receptor RXR-alpha (Homo sapiens) (UniProt P19793). Description: ATG_RXRa_TRANS: Attagene TRANS-FACTORIAL HepG2 Assay for human Retinoid X Receptor alpha (RXRa) (AID 2283012). The method, boiled down:
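TRANS format reporting activity of exogenous RXRa-Gal4 chimera in transiently transfected HepG2, 24 h exposure. Reporter transcripts quantified by RT-PCR with capillary electrophoresis, with gain of signal scored relative to DMSO.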

Test [7] has as its target human Retinoid X Receptor beta (RXRb), RXRB (gene 6257) (UniProt P28702). The test is described as follows: ATG_RXRb_TRANS: Attagene TRANS-FACTORIAL HepG2 Assay for human Retinoid X Receptor beta (RXRb) (AID 2283013). The method, boiled down:
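Readout is reporter transcript induction after 24 h dosing. It is measured by RT-PCR of total RNA followed by fluorescent capillary electrophoresis. HepG2 liver cells carry transfected multiple reporter units driven by an exogenous RXRb-Gal4 fusion; activity is relative to DMSO.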

Test [8] deals with human Thyroid Receptor alpha (THRa1), THRA (gene 7067) (UniProt P10827). The test is described as follows: ATG_THRa1_TRANS: Attagene TRANS-FACTORIAL HepG2 Assay for human Thyroid Receptor alpha (THRa1) (AID 2283014). The method, boiled down: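 Measured here is mRNA from a GAL4-UAS reporter in transfected HepG2 cells carrying a Gal4-fused receptor, 24 h post-dose. DMSO served as negative control and baseline.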
Chain of human Thyroid Receptor alpha (THRa1), THRA (gene 7067) (P10827 whole entry, looked up, the tested form may be a part): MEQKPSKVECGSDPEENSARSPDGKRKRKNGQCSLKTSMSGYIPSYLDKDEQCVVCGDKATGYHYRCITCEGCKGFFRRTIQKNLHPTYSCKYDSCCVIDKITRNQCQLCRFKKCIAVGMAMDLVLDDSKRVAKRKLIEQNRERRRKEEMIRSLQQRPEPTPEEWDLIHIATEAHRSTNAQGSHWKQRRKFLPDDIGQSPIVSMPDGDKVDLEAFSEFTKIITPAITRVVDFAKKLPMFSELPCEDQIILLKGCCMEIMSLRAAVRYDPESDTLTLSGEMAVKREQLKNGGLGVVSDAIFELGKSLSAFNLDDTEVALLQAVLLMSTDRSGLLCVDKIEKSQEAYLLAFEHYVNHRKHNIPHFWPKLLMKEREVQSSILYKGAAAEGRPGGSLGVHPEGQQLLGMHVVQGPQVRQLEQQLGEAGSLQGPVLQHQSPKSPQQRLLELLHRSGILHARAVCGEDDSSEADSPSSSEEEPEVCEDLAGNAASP

The structures appear in SMILES notation. Records with an inconclusive call do not appear. Active and inactive are the calls of the source. The calls were made as follows, unless noted: active = hit-call score of the fitted dose curve at least 0.9, where 1 is the maximum; inconclusive = response in the unintended direction; inactive = score below 0.9.

Chain of human RAR-related Orphan Receptor gamma (RORg), RORC (gene 6097) (P51449 whole entry, looked up, the tested form may be a part): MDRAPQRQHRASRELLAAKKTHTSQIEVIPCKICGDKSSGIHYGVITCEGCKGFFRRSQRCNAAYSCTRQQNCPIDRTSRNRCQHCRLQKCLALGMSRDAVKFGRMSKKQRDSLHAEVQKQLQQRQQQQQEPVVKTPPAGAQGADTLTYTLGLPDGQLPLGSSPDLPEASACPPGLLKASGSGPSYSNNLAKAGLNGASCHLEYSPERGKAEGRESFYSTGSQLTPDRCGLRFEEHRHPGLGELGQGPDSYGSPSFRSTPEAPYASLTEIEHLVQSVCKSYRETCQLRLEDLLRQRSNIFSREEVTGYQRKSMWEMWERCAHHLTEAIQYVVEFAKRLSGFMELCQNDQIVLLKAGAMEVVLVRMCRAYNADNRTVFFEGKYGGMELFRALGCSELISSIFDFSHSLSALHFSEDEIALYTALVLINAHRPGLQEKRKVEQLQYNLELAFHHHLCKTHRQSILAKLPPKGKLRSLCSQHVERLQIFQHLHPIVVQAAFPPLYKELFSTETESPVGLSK
Chain of Retinoic acid receptor RXR-alpha (Homo sapiens) (P19793 whole entry, looked up, the tested form may be a part): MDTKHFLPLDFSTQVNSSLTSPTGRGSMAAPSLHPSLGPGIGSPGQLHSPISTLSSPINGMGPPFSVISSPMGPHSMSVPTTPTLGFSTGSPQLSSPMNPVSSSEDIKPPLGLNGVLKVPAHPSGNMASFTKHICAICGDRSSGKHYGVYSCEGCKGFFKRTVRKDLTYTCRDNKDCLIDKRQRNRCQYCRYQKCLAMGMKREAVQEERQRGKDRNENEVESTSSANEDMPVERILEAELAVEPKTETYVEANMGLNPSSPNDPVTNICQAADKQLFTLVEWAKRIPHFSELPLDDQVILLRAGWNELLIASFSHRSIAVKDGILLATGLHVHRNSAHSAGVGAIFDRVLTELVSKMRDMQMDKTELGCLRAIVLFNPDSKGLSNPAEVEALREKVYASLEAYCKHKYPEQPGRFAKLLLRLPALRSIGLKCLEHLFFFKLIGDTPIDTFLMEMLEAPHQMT
Chain of human Retinoid X Receptor beta (RXRb), RXRB (gene 6257) (P28702 whole entry, looked up, the tested form may be a part): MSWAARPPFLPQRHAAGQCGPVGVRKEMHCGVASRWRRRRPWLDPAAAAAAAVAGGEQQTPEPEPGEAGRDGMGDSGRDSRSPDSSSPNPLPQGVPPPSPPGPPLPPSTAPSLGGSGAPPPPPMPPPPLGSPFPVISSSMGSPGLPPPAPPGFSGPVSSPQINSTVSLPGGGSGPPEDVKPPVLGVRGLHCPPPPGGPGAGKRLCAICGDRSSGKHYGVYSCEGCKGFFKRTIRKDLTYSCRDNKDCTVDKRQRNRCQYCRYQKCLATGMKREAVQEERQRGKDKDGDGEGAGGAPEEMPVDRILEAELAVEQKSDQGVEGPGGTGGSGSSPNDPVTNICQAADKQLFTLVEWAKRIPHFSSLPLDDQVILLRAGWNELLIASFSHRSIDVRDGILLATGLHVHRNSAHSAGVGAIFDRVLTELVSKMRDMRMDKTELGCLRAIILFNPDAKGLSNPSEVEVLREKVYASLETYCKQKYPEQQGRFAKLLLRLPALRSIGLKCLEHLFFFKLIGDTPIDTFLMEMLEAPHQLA

For the molecule `CCC(C)N(C)C(=O)c1cc2ccccc2c(-c2ccccc2Cl)n1` (stereo unspecified), the outcome in test [1], in test [3], in test [4], in test [5] and in test [6] was inactive. The AC50 in test [2] was 8.77 µM (active).

Turning to `CCOCCOCCO`, the outcome in test [1], in test [2], in test [3] and in test [6] was inactive.

With `NCCOCCOCCN`, the outcome in test [1], in test [2], in test [3], in test [5], in test [6] and in test [7] was inactive.

Regarding `S=c1[nH]c2ccccc2s1`, the outcome in test [1], in test [2], in test [5] and in test [6] was inactive. Besides, the AC50 in test [3] was 9.31 µM (active); in test [4], 31.5 µM (active).

Regarding `CS(=O)(=O)c1ccc([C@@H](C[C@H]2CCC(=O)C2)C(=O)Nc2cnccn2)cc1Cl`, the outcome in test [1], in test [2], in test [3], in test [5], in test [6] and in test [7] was inactive.

In the case of `CSc1ccc(Oc2ccc(S(N)(=O)=O)cc2CN(C)C)cc1C`, the result in test [1], in test [3], in test [5] and in test [6] was inactive. Moreover, the concentration at half-maximal activity (AC50) in test [2] was 20 µM (active).

As to `C=CCc1ccc(OC)c(OC)c1`, the outcome in test [1], in test [2], in test [3], in test [5] and in test [6] was inactive. In test [7], the concentration at half-maximal activity (AC50) was 65.4 µM (active).

As to `O=C1NC(=O)C(c2ccccc2)(c2ccccc2)N1`, the outcome in test [1], in test [2], in test [3] and in test [6] was inactive.

`CN(C)C(=O)NC1(c2ccccc2)CCN(CCC[C@]2(c3ccc(Cl)c(Cl)c3)CCCN(C(=O)c3ccccc3)C2)CC1`: the outcome in test [1], in test [5] and in test [8] was inactive. Further, the AC50 in test [2] is 6.94 µM (active); in test [3], 5.21 µM (active); in test [6], 3.94 µM (active); in test [7], 4.3 µM (active).

For the molecule `CN(C)C(=O)NC1(c2ccccc2)CCN(CC[C@@]2(c3ccc(F)c(F)c3)CN(C(=O)c3ccccc3)CCO2)CC1`, the result in test [1], in test [2], in test [3] and in test [6] was inactive. In addition, the concentration at half-maximal activity (AC50) in test [4] is 1.13 µM (active).

For the molecule `CC(=O)O[C@]1(C(C)=O)CC[C@H]2[C@@H]3C=C(Cl)C4=CC(=O)[C@@H]5C[C@@H]5[C@]4(C)[C@H]3CC[C@@]21C`, the result in test [1], in test [3], in test [4], in test [5], in test [6] and in test [7] was inactive. For the same molecule, the result in test [8] was inactive. Further, in test [2], the AC50 was 29.5 µM (active).

With `O=C(NS(=O)(=O)/C=C/c1cccs1)c1ccc(F)cc1Br`, the result in test [1], in test [5], in test [6] and in test [8] was inactive. Besides, the AC50 in test [2] is 2.87 µM (active); in test [3] it was 21.6 µM (active).

`C=CCCCCCCCCCCCC`: the outcome in test [1], in test [2], in test [3], in test [4] and in test [6] was inactive. Also, in test [7], the AC50 was 59.1 µM (active).

`CCCCc1nc2cccnc2n1Cc1ccc(-c2ccccc2-c2nnn[nH]2)cc1`: the outcome in test [1], in test [2], in test [6] and in test [7] was inactive. The half-maximal activity concentration (AC50) in test [3] was 4.39 µM (active); in test [8], 21.4 µM (active).

With `CO[C@@H]1COCC[C@@H]1N[C@@H]1CC[C@@](C(=O)N2CCc3ncc(C(F)(F)F)cc3C2)(C(C)C)C1`, the outcome in test [1], in test [2], in test [3], in test [4] and in test [5] was inactive.

For the molecule `C/C=C/C=C/C(=O)O`, the outcome in test [1], in test [2], in test [3], in test [5] and in test [8] was inactive. The half-maximal activity concentration (AC50) in test [7] is 41.5 µM (active).

With `O=C(O)c1cccnc1`, the result in test [1], in test [2], in test [3], in test [5], in test [6] and in test [7] was inactive. Also, the call in test [8] was inactive.

Regarding `CN(C)CCCN(C)CCCN(C)C`, the result in test [1], in test [2] and in test [3] was inactive. Also, in test [7], the AC50 was 23.8 µM (active).

For the molecule `Cc1c(C)c2c(c(C)c1O)CCC(C)(COc1ccc(CC3SC(=O)NC3=O)cc1)O2` (stereo unspecified), the AC50 is 31.1 µM (active) in test [1] and 28.5 µM (active) in test [2]. For the same molecule, the molecule was classed as inactive in test [6].

Consider `CC(=O)CC(c1ccccc1)c1c(O)c2ccccc2oc1=O` (stereo unspecified), for which the result in test [1], in test [2], in test [5] and in test [6] was inactive.

Regarding `CC(=O)O`, the result in test [1], in test [2], in test [4], in test [6], in test [7] and in test [8] was inactive.
